# ± gives the standard deviation of the averaged measurements.
# How the values were obtained:
# Conditions in all cases: concentration: 10 µM; 24 h
# HCC1569 [1] = experiment: cell number relative to DMSO (% of DMSO); higher = more cells (less growth inhibition / toxicity)
# How it was run: (§1)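 H1.0 nuclear intensity or cell number is expressed as percent of the plate control, with the median of replicates taken. HCC1569 and TDF cells were treated with compounds at 10 µM for 24 h at 37 °C, in triplicate, then fixed and immunostained for H1.0 with DAPI as a nuclear stain. HCC1569 values were smoothed to correct for positional effects.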
# TDF [2] = experiment: as above
# How it was run: as §1
# TDF [3] = experiment: H1.0 immunofluorescence intensity relative to DMSO (% of DMSO); higher = stronger H1.0 induction, active = 120 or more
# How it was run: as §1
# HCC1569 [4] = experiment: H1.0 immunofluorescence intensity relative to DMSO (% of DMSO); higher = stronger H1.0 induction, active = 140 or more
# How it was run: as §1
# 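Wherever H1.0 immunofluorescence intensity relative to DMSO is given: TDF is a line of transformed human dermal fibroblasts of mesenchymal origin.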
# 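Wherever cell number relative to DMSO is given: TDF denotes transformed human dermal fibroblasts of mesenchymal origin.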
SMILES,cell number (HCC1569 [1]),cell number (TDF [2]),H1.0 immunofluorescence intensity (TDF [3]),H1.0 immunofluorescence intensity (HCC1569 [4])
"CCCC(=O)OC1C(C)C2(O)C(C=C(CO)CC3(O)C(=O)C(C)=CC32)C2C(C)(C)C12OC(=O)CCC (stereo not drawn) [Phorbol 12,13-dibutyrate]",89.5,74.2,123 (active),157 (active)
CS(=O)(=O)O.S=C=Nc1cccc(C2(N3CCCCC3)CCCCC2)c1 [Metaphit methanesulfonate],106,107,83.4 (inactive),94.5 (inactive)
COc1cccc2c1cc([N+](=O)[O-])c1c(C(=O)O)cc3c(c12)OCO3 [Aristolochic acid A],102,110,98.4 (inactive),91.2 (inactive)
Cl.O=C1CC2OCC=C3CN4CCC56c7ccccc7N1C5C2C3CC46 (stereo not drawn),103 ± 5.8,102 ± 1.1,94.3 (inactive),94.2 (inactive)
Cl.c1ccc2c(N3CCNCC3)cccc2c1 [1-(1-Naphthyl)piperazine hydrochloride],99.6,94.3,105 (inactive),106 (inactive)
"CC1OC(C[N+](C)(C)C)CC1O.[Cl-] (single isomer, unassigned; (+)) [(+)-Muscarine chloride]",106,116,93 (inactive),83.8 (inactive)
Cl.O=C(CCCN1CCC2(CC1)C(=O)N(CCc1ccc(N=C=S)cc1)CN2c1ccccc1)c1ccc(F)cc1 [N-(p-Isothiocyanatophenethyl)spiperone hydrochloride],82.7,74,128 (active),149 (active)
Nc1ncnc2c1ccn2C1OC(CO)C(O)C1O (stereo not drawn) [Tubericidin],42.7,32.3,118 (inactive),70.1 (inactive)
CC(C)NCC(O)c1ccc(N)c(C#N)c1 (stereo not drawn) [Cimaterol],103,108,87.7 (inactive),102 (inactive)
COC(C)C(O)(C(=O)OCC1=CCN2CCC(O)C12)C(C)C (stereo not drawn) [Heliotrine],99.8,105,91.4 (inactive),90.6 (inactive)
"COc1ccc2c(c1O)-c1c(OC)c(OC)cc3c1C(C2)N(C)CC3.Cl (single isomer, unassigned; (+)) [(+)-Isocorydine hydrochloride]",103,107,94.5 (inactive),91.4 (inactive)
CC1Cc2cc3c(cc2C(c2ccc(N)cc2)=NN1)OCO3 (stereo not drawn),98.9,112,103 (inactive),98.2 (inactive)
Cl.NCCc1c[nH]c2ccc(O)cc12 [Serotonin hydrochloride],102,118,90.1 (inactive),92.2 (inactive)
CCN1CC2(COC)C(O)CC(OC)C34C5CC6(O)C(OC)C(O)C(OC(C)=O)(C5C6OC(=O)c5ccccc5)C(C(OC)C23)C14 (stereo not drawn) [Aconitine],99.9,97.3,96.5 (inactive),94.5 (inactive)
CN1CC(NS(=O)(=O)N(C)C)CC2c3cccc4c3c(cn4C)CC21.Cl (stereo not drawn) [Mesulergine hydrochloride],101,100,93.4 (inactive),94.2 (inactive)
CCCCCCCCCCCCCC(=O)OC1C(C)C2(O)C(C=C(CO)CC3(O)C(=O)C(C)=CC32)C2C(C)(C)C12OC(C)=O (stereo not drawn) [4alpha-Phorbol-12-myristate-13-acetate],98.4,111,95.6 (inactive),108 (inactive)
"O=c1cccc2n1CC1CNCC2C1 (single isomer, unassigned; (-)) [(-)-Cytisine]",103,85.2,102 (inactive),96.6 (inactive)
"CCCCCC=CCC=CCCCCCCCC(=O)NCCO [Anandamide (18:2,n-6)]",100,108,99.1 (inactive),94.4 (inactive)
CC(NC(C)(C)C)C(=O)c1cccc(Cl)c1.Cl (stereo not drawn) [Bupropion hydrochloride],106,109,102 (inactive),99.7 (inactive)
C=CCN1CC(C(=O)N(CCCN(C)C)C(=O)NCC)CC2c3cccc4[nH]cc(c34)CC21 (stereo not drawn) [Cabergoline],109,102,96.1 (inactive),102 (inactive)
CC(=O)OC1C2C(OC(=O)Cc3ccccc3)C(C)CC2(OC(C)=O)C(=O)C(C)=CC2C(CCC13CO3)C2(C)C (stereo not drawn) [Euphorbiasteroid],102,106,105 (inactive),91.5 (inactive)
O=c1c2ccccc2[se]n1-c1ccccc1 [Ebselen],102.1 ± 0.14,97.7 ± 1.2,102 (inactive),114 (inactive)
CC(C)C1CNC(C(=O)O)C1CC(=O)O (stereo not drawn) [Dihydrokainic acid],102,116,89.2 (inactive),88.7 (inactive)
CCC(C)C(=O)OC1C(O)C2C(CN3CC(C)CCC3C2(C)O)C2CC34OC5(O)C(OC(=O)C(C)(O)C(C)O)CCC3(C)C5C(OC(C)=O)C(OC(C)=O)C4C21O (stereo not drawn) [Protoveratrine B],104,97.9,106 (inactive),93.2 (inactive)

SMILES,cell number (HCC1569 [1]),cell number (TDF [2]),H1.0 immunofluorescence intensity (TDF [3]),H1.0 immunofluorescence intensity (HCC1569 [4])
CC(C)c1cc2c(c(O)c1O)C1(C(=O)O)CCCC(C)(C)C1CC2 (stereo not drawn) [Carnosic acid],96.8,99.9,95.3 (inactive),103 (inactive)
"NC(Cn1oc(=O)[nH]c1=O)C(=O)O (single isomer, unassigned; (+)) [(+)-Quisqualic acid]",101,94.1,93.9 (inactive),103 (inactive)
COc1ccc(C(=O)OC2CCC3(C)C4CCC5C6(O)CC(O)C7(O)C(CN8CC(C)CCC8C7(C)O)C6(O)CC53OC24O)cc1OC (stereo not drawn) [Veratridine],107,97.2,96.7 (inactive),81.9 (inactive)
NC1CC1c1ccccc1 (stereo not drawn) [Tranylcypromine],102,117,109 (inactive),96 (inactive)
"NCCN(CCN)N(O)N=O [1,1-bis(2-aminoethyl)-2-hydroxy-3-oxotriazane]",99.5,97.5,93.1 (inactive),95 (inactive)
C#CC1(O)CCC2C3CCC4=CC(=O)CCC4=C3C=CC21CC (stereo not drawn) [Gestrinone],99.4,100,91.2 (inactive),112 (inactive)
CC(C)C1(NC(=O)C2CC3c4cccc5[nH]cc(c45)CC3N(C)C2)OC2(O)C3CCCN3C(=O)C(Cc3ccccc3)N2C1=O (stereo not drawn) [Dihydroergocristine],104,100,90.4 (inactive),117 (inactive)
COC1=CC(=O)OC(CCc2ccc3c(c2)OCO3)C1 (stereo not drawn) [Dihydromethysticin],96.6,105,90.4 (inactive),83.9 (inactive)
COC1=CC(=O)OC(C=Cc2ccc3c(c2)OCO3)C1 (stereo not drawn) [Methysticin],106,106,90.6 (inactive),89 (inactive)
"CCc1c(C(=O)OC)ncc2[nH]c3cc(OC)c(OC)cc3c12 [Methyl 6,7-dimethoxy-4-ethyl-beta-carboline-3-carboxylate]",95.8,99.5,88.1 (inactive),130 (inactive)
O=C(O)c1cc[c]([Hg][Cl])cc1 [4-Chloromercuribenzoic acid],102,111,91.8 (inactive),92.6 (inactive)
CC(=CC=CC(C)C(=O)O)C1CNC(C(=O)O)C1CC(=O)O (stereo not drawn) [Domoic acid],101,109,93.6 (inactive),86.3 (inactive)
"CCCN(CCC)CCc1c[nH]c2ccc(C(N)=O)cc12.O=C(O)C=CC(=O)O [N,N-Dipropyl-5-carboxamidotryptamine maleate]",99.4,104,97 (inactive),98.9 (inactive)
O=C(O)c1nn(Cc2ccc(Cl)cc2Cl)c2ccccc12 [Lonidamine],107,96.2,94.3 (inactive),92.3 (inactive)
C=CCN1CCC23c4c5ccc(O)c4OC2C(=NN=C2CCC4(O)C6Cc7ccc(O)c8c7C4(CCN6CC=C)C2O8)CCC3(O)C1C5.Cl.Cl (stereo not drawn) [Naloxonazine dihydrochloride],77.5,62.9,126 (active),121 (inactive)
COc1cc(C(O)CN)ccc1O.Cl (racemic),102,111,92.5 (inactive),94.7 (inactive)
CC=C1CC(C)C(O)(CO)C(=O)OCC2=CCN3CCC(OC1=O)C23 (stereo not drawn) [Retrorsine],101,115,93.8 (inactive),90.4 (inactive)
COc1cc2c3cc1Oc1c(OO)c(OC)cc4c1C(Cc1ccc(cc1)Oc1cc(ccc1O)CC3N(C)CC2)N(C)CC4.O=S(=O)(O)O (stereo not drawn) [Oxyacanthine sulfate],55.6,11.7,186 (active),148 (active)
O=C(O)CC[N+](=O)[O-] [3-Nitropropionic acid],103,109,89.6 (inactive),84.9 (inactive)
O=C1Nc2ccc3ncsc3c2C1=Cc1cnc[nH]1 [PKR Inhibitor],61.1,17,112 (inactive),136 (inactive)
CC(C)(C)NCC(O)c1ccccc1Cl (stereo not drawn) [Tulobuterol],111,101,90.7 (inactive),114 (inactive)
COc1ccc(C(=O)OC2CC3CCC(C2)N3C)cc1OC (stereo not drawn) [Convolvamine],105,96.1,97.8 (inactive),90 (inactive)
CC(=O)N1N=C(c2ccc(N)cc2)c2cc3c(cc2C[C@H]1C)OCO3,95.4,103,106 (inactive),95.8 (inactive)
